Experimental data taken from PubChem BioAssay (NCI).
The panel holds about 83,000 compounds, 20% with a hit somewhere; the sample as a whole holds those more often.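 96-well plates, one dose, 48 hours. Percent growth reported; active if below 10.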 A number with no mark means an inactive call. Active and inactive are the calls of the source.

What was measured:
Assay in all cases: NCI-60 one-dose screen, 48 h (100 = growth as untreated, 0 = no growth, -100 = all killed)
Conditions in all cases: 10 µM unless noted
[1] = test system: NCI-H23 lung
[2] = test system: NCI-H226 lung
[3] = test system: NCI-H322M lung
[4] = test system: HOP-62 NSCLC
[5] = test system: NCI-H460 lung
[6] = test system: 786-0 renal
[7] = test system: MDA-MB-231 breast
[8] = test system: SF-268 CNS
[9] = test system: M14 melanoma
[10] = test system: PC-3 prostate
[11] = test system: UACC-62 melanoma
[12] = test system: SK-MEL-28 melanoma
[13] = test system: SN12C renal
[14] = test system: UO-31 renal
[15] = test system: OVCAR-5 ovarian
[16] = test system: NCI/ADR-RES ovarian
[17] = test system: MDA-MB-435 melanoma
[18] = test system: SW-620 colon
[19] = test system: HCT-116 colon
[20] = test system: KM12 colon

C=CCc1ccc(OC(=O)Cc2ccccc2)c(OC)c1
growth [1]: 93.8%
growth [2]: 95%
growth [3]: 98.3%
growth [4]: 93.2%
growth [5]: 105%
growth [6]: 99.2%
growth [7]: 106%
growth [8]: 107%
growth [9]: 106%
growth [10]: 100%
growth [11]: 114%
growth [12]: 106%
growth [13]: 99.5%
growth [14]: 77.1%
growth [15]: 110%
growth [16]: 105%
growth [17]: 107%
growth [18]: 106%
growth [19]: 105%
growth [20]: 110%

CCC1([N+](=O)[O-])COP(=O)(NCc2cccnc2)OC1 (stereo not given)
growth [1]: 115%
growth [2]: 99.9%
growth [3]: 111%
growth [4]: 103%
growth [5]: 104%
growth [6]: 96.4%
growth [7]: 111%
growth [8]: 106%
growth [9]: 109%
growth [10]: 106%
growth [11]: 105%
growth [12]: 113%
growth [13]: 114%
growth [14]: 91.1%
growth [15]: 99.7%
growth [16]: 112%
growth [17]: 117%
growth [18]: 105%
growth [19]: 103%
growth [20]: 103%

N#CC1=C(N)Oc2cc3c(cc2C1c1cccs1)OCO3 (stereo not given)
growth [1]: 15.2%
growth [2]: 47.6%
growth [3]: 40.5%
growth [4]: 26.3%
growth [5]: 15.6%
growth [6]: 49.5%
growth [7]: 41.8%
growth [8]: 47.3%
growth [9]: 15.1%
growth [10]: 24%
growth [11]: 31.1%
growth [12]: 37.9%
growth [13]: 52.7%
growth [14]: 49.2%
growth [15]: 52.2%
growth [16]: 3.49% (active)
growth [17]: -7.43% (active)
growth [18]: 26.3%
growth [19]: 21.2%
growth [20]: 34.2%
